# Data: PubChem BioAssay AID1159580 (chemical genetic matrix, 2015)
# In all, about 5,500 compounds went through this assay and about 2,000 (36%) were called active. Not shown: some 18% with an inconclusive outcome. The list shows a part of the results. A number with no mark means an inactive call. No stated cut-off is given here; in the data, active means normalized growth mostly below about 0.91 (no sharp cut-off); inconclusive means no clear call, values can overlap the other calls; inactive means mostly above about 0.92.
# Experiment: chemical genetic growth profiling, strain panel (AID 1159580);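 further: tested at 20 µM; growth read once vehicle control cultures reached saturation at 30 °C; 1 = growth at the plate median or of vehicle wells; lower values mean less growth of the strain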
# Conditions: growth OD
# [1] = S. cerevisiae deletion strains, locus YAL013W, strain DEP1, hits give low values
# [2] = S. cerevisiae deletion strains, locus YBR229C, strain ROT2, hits give low values
# [3] = S. cerevisiae deletion strains, locus YDL101C, strain DUN1, hits give low values
# [4] = S. cerevisiae deletion strains, locus YDL134C, strain PPH21, hits give low values
# [5] = S. cerevisiae deletion strains, locus YDR150W, strain NUM1, hits give low values
# [6] = S. cerevisiae deletion strains, locus YEL061C, strain CIN8, hits give low values
# [7] = S. cerevisiae deletion strains, locus YGR078C, strain PAC10, hits give low values
# [8] = S. cerevisiae deletion strains, locus YGR229C, strain SMI1, hits give low values
# [9] = S. cerevisiae deletion strains, locus YHR030C, strain SLT2, hits give low values
# [10] = S. cerevisiae deletion strains, locus YHR087W, strain rtc3, hits give low values
# [11] = S. cerevisiae deletion strains, locus YJR043C, strain POL32, hits give low values
# [12] = S. cerevisiae deletion strains, locus YJR075W, strain HOC1, hits give low values
# [13] = S. cerevisiae deletion strains, locus YLR039C, strain RIC1, hits give low values
# [14] = S. cerevisiae deletion strains, locus YLR058C, strain SHM2 (second series), hits give low values
# [15] = S. cerevisiae deletion strains, locus YLR085C, strain ARP6, hits give low values
# [16] = S. cerevisiae deletion strains, locus YLR262C, strain YPT6, hits give low values
# [17] = S. cerevisiae deletion strains, locus YML094W, strain GIM5, hits give low values
# [18] = S. cerevisiae deletion strains, locus YMR219W, strain ESC1, hits give low values
# [19] = S. cerevisiae deletion strains, locus YMR263W, strain SAP30, hits give low values
# [20] = S. cerevisiae deletion strains, locus YNL153C, strain GIM3, hits give low values
# [21] = S. cerevisiae deletion strains, locus YNL298W, strain CLA4 (second series), hits give low values
# [22] = S. cerevisiae deletion strains, locus YNL322C, strain KRE1, hits give low values
# [23] = S. cerevisiae deletion strains, locus YNR030W, strain Alg12, hits give low values
# [24] = S. cerevisiae deletion strains, locus YPL055C, strain LGE1, hits give low values
# [25] = S. cerevisiae deletion strains, locus YPL241C, strain CIN2, hits give low values
# [26] = S. cerevisiae deletion strains, locus YPR135W, strain CTF4, hits give low values
smiles,measurement,setting,value
CCN1CN=C(SCc2ccc(C)cc2)NC1,normalized growth,[1],0.986
same,normalized growth,[2],0.992
same,normalized growth,[3],0.991
same,normalized growth,[4],1
same,normalized growth,[5],0.932
same,normalized growth,[6],0.997
same,normalized growth,[7],0.983
same,normalized growth,[8],1
same,normalized growth,[9],0.915
same,normalized growth,[10],0.968
same,normalized growth,[11],0.976
same,normalized growth,[12],0.986
same,normalized growth,[13],0.977
same,normalized growth,[14],0.977
same,normalized growth,[15],0.997
same,normalized growth,[16],0.974
same,normalized growth,[17],0.998
same,normalized growth,[18],0.994
same,normalized growth,[19],0.974
same,normalized growth,"S. cerevisiae deletion strains, locus YMR307W, strain GAS1, hits give low values",1.05
same,normalized growth,[20],0.98
same,normalized growth,[21],0.975
same,normalized growth,[22],0.994
same,normalized growth,[23],0.986
same,normalized growth,[24],0.947
same,normalized growth,[25],0.978
same,normalized growth,[26],0.904
COc1cc(NC(=O)NS(=O)(=O)c2ccc(C)cc2)cc(C(F)(F)F)c1,normalized growth,[1],0.991
same,normalized growth,[2],0.995
same,normalized growth,"S. cerevisiae deletion strains, locus YCL061C, strain MRC1, hits give low values",0.987
same,normalized growth,[3],0.99
same,normalized growth,[4],1
same,normalized growth,[5],0.91
same,normalized growth,[6],1.02
same,normalized growth,[7],0.995
same,normalized growth,[8],0.996
same,normalized growth,[9],1.1
same,normalized growth,[10],0.994
same,normalized growth,[11],0.998
same,normalized growth,[12],0.965
same,normalized growth,[13],0.925
same,normalized growth,[14],0.999
same,normalized growth,[15],1.05
same,normalized growth,[16],0.907
same,normalized growth,[17],1.01
same,normalized growth,[18],0.997
same,normalized growth,[19],1
same,normalized growth,[20],0.995
same,normalized growth,[21],1.03
same,normalized growth,[22],0.986
same,normalized growth,[23],1.03
same,normalized growth,"S. cerevisiae deletion strains, locus YOL006C, strain TOP1, hits give low values",1.06
same,normalized growth,[24],0.966
same,normalized growth,[25],1.11
same,normalized growth,[26],1.02
same,normalized growth,"S. cerevisiae strains, strain wild type, hits give low values",1
COc1cc(NC(=S)Nc2ccccc2OC(F)(F)F)cc(C(F)(F)F)c1,normalized growth,"S. cerevisiae deletion strains, locus YAR019C, strain CDC15, hits give low values",0.969
same,normalized growth,"S. cerevisiae deletion strains, locus YBL105C, strain PKC1, hits give low values",0.977
same,normalized growth,"S. cerevisiae deletion strains, locus YBR135W, strain CKS1, hits give low values",0.977
same,normalized growth,"S. cerevisiae deletion strains, locus YBR136W, strain MEC1, hits give low values",0.975
same,normalized growth,"S. cerevisiae deletion strains, locus YBR160W, strain CDC28, hits give low values",0.972
same,normalized growth,"S. cerevisiae deletion strains, locus YDL017W, strain CDC7, hits give low values",0.982
same,normalized growth,"S. cerevisiae deletion strains, locus YDL028C, strain MPS1, hits give low values",0.962
same,normalized growth,[3],0.99
same,normalized growth,"S. cerevisiae deletion strains, locus YDL108W, strain KIN28, hits give low values",0.965
same,normalized growth,"S. cerevisiae deletion strains, locus YDL132W, strain cdc53, hits give low values",0.974
same,normalized growth,"S. cerevisiae deletion strains, locus YDL214C, strain PRR2, hits give low values",0.937
same,normalized growth,"S. cerevisiae deletion strains, locus YDR052C, strain DBF4, hits give low values",0.991
same,normalized growth,"S. cerevisiae deletion strains, locus YDR054C, strain cdc34, hits give low values",0.975
same,normalized growth,"S. cerevisiae deletion strains, locus YDR226W, strain ADK1, hits give low values",0.977
same,normalized growth,"S. cerevisiae deletion strains, locus YDR477W, strain SNF1, hits give low values",0.945
same,normalized growth,"S. cerevisiae deletion strains, locus YER123W, strain YCK3, hits give low values",0.931
same,normalized growth,"S. cerevisiae deletion strains, locus YER133W, strain GLC7, hits give low values",0.948
same,normalized growth,"S. cerevisiae deletion strains, locus YFL009W, strain cdc4, hits give low values",0.967
same,normalized growth,"S. cerevisiae deletion strains, locus YFL029C, strain CAK1, hits give low values",0.962
same,normalized growth,"S. cerevisiae deletion strains, locus YFR003C, strain YPI1, hits give low values",0.987
same,normalized growth,"S. cerevisiae deletion strains, locus YFR019W, strain FAB1, hits give low values",0.983
same,normalized growth,"S. cerevisiae deletion strains, locus YFR028C, strain CDC14, hits give low values",0.969
same,normalized growth,"S. cerevisiae deletion strains, locus YGR040W, strain KSS1, hits give low values",0.951
same,normalized growth,"S. cerevisiae deletion strains, locus YGR052W, strain FMP48, hits give low values",0.994
same,normalized growth,"S. cerevisiae deletion strains, locus YGR092W, strain DBF2, hits give low values",0.962
same,normalized growth,[9],0.824 (active)
same,normalized growth,"S. cerevisiae deletion strains, locus YHR079C, strain IRE1, hits give low values",0.985
same,normalized growth,"S. cerevisiae deletion strains, locus YHR082C, strain KSP1, hits give low values",0.972
same,normalized growth,"S. cerevisiae deletion strains, locus YHR205W, strain SCH9, hits give low values",0.922
same,normalized growth,"S. cerevisiae deletion strains, locus YIL147C, strain SLN1, hits give low values",0.961
same,normalized growth,"S. cerevisiae deletion strains, locus YJL095W, strain BCK1, hits give low values",0.956
same,normalized growth,"S. cerevisiae deletion strains, locus YJL128C, strain PBS2, hits give low values",0.929
same,normalized growth,"S. cerevisiae deletion strains, locus YJL157C, strain FAR1, hits give low values",0.962
same,normalized growth,"S. cerevisiae deletion strains, locus YJR016C, strain ILV3, hits give low values",0.989
same,normalized growth,"S. cerevisiae deletion strains, locus YJR066W, strain TOR1 (second series), hits give low values",1
same,normalized growth,"S. cerevisiae deletion strains, locus YJR066W, strain TOR1, hits give low values",0.926
same,normalized growth,"S. cerevisiae deletion strains, locus YKL048C, strain ELM1, hits give low values",0.971
same,normalized growth,"S. cerevisiae deletion strains, locus YKL067W, strain YNK1, hits give low values",0.926
same,normalized growth,"S. cerevisiae deletion strains, locus YKL101W, strain HSL1, hits give low values",0.937
same,normalized growth,"S. cerevisiae deletion strains, locus YKL193C, strain SDS22, hits give low values",0.977
same,normalized growth,"S. cerevisiae deletion strains, locus YKL203C, strain TOR2, hits give low values",1.03
same,normalized growth,"S. cerevisiae deletion strains, locus YLR113W, strain HOG1, hits give low values",0.886
same,normalized growth,"S. cerevisiae deletion strains, locus YLR133W, strain CKI1, hits give low values",0.96
same,normalized growth,"S. cerevisiae deletion strains, locus YLR403W, strain SFP1, hits give low values",0.968
same,normalized growth,"S. cerevisiae deletion strains, locus YML070W, strain DAK1, hits give low values",0.94
same,normalized growth,"S. cerevisiae deletion strains, locus YMR001C, strain CDC5, hits give low values",0.959
same,normalized growth,"S. cerevisiae deletion strains, locus YMR205C, strain PFK2 (second series), hits give low values",0.962
same,normalized growth,"S. cerevisiae deletion strains, locus YMR277W, strain FCP1, hits give low values",0.954
same,normalized growth,"S. cerevisiae deletion strains, locus YNL006W, strain LST8, hits give low values",0.978
same,normalized growth,"S. cerevisiae deletion strains, locus YNL020C, strain ARK1, hits give low values",0.965
same,normalized growth,"S. cerevisiae deletion strains, locus YNL161W, strain CBK1, hits give low values",0.977
same,normalized growth,"S. cerevisiae deletion strains, locus YNL183C, strain NPR1, hits give low values",1.01
same,normalized growth,"S. cerevisiae deletion strains, locus YNL207W, strain RIO2, hits give low values",0.985
same,normalized growth,"S. cerevisiae deletion strains, locus YNL222W, strain SSU72, hits give low values",0.965
same,normalized growth,"S. cerevisiae deletion strains, locus YNL307C, strain MCK1 (second series), hits give low values",0.956
same,normalized growth,"S. cerevisiae deletion strains, locus YOL078W, strain AVO1, hits give low values",0.97
same,normalized growth,"S. cerevisiae deletion strains, locus YOL136C, strain PFK27, hits give low values",0.935
same,normalized growth,"S. cerevisiae deletion strains, locus YOR061W, strain CKA2, hits give low values",0.962
same,normalized growth,"S. cerevisiae deletion strains, locus YOR119C, strain RIO1, hits give low values",0.964
same,normalized growth,"S. cerevisiae deletion strains, locus YOR231W, strain MKK1, hits give low values",0.945
same,normalized growth,"S. cerevisiae deletion strains, locus YOR329C, strain SCD5, hits give low values",0.99
same,normalized growth,"S. cerevisiae deletion strains, locus YPL031C, strain PHO85, hits give low values",0.957
same,normalized growth,"S. cerevisiae deletion strains, locus YPL153C, strain RAD53, hits give low values",0.952
same,normalized growth,"S. cerevisiae deletion strains, locus YPL204W, strain HRR25, hits give low values",0.957
same,normalized growth,"S. cerevisiae deletion strains, locus YPL209C, strain IPL1, hits give low values",0.976
same,normalized growth,"S. cerevisiae deletion strains, locus YPL256C, strain CLN2, hits give low values",0.927
same,normalized growth,"S. cerevisiae deletion strains, locus YPR025C, strain CCL1, hits give low values",0.984
same,normalized growth,"S. cerevisiae deletion strains, locus YPR106W, strain ISR1, hits give low values",0.974
same,normalized growth,"S. cerevisiae deletion strains, locus YPR111W, strain DBF20, hits give low values",0.953
same,normalized growth,"S. cerevisiae deletion strains, strain NNK1, hits give low values",0.974
same,normalized growth,"S. cerevisiae deletion strains, strain TSCII, hits give low values",0.97
